Consider 40 compounds from PubChem BioAssay (NCI).

The panel holds about 83,000 compounds, 20% with a hit somewhere; the sample as a whole holds those more often.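 Percent growth is the endpoint: 0 to 100 indicates growth inhibition (40 means 60% inhibition), 0 means no net growth, and negative values indicate cell death.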 A number with no mark means an inactive call. Activity calls are given as the source filed them. The calls were made as follows: active = growth percent below 10; inactive = the rest.

For the assay, the system named is MDA-MB-468 breast. The assay can be described thus: NCI-60 one-dose screen, 48 h (100 = growth as untreated, 0 = no growth, -100 = all killed). Particulars: 10 µM unless noted.
Consider `Cc1c(C2=CCCCC2)c2ccccn2c1C(=O)c1cccc(S(=O)(=O)N2CCOCC2)c1`, for which the growth was 51.5%.

In the case of `COc1ccc(-c2csc(NC(=O)CSc3nc(-c4ccccc4)cc(=O)[nH]3)n2)cc1`, the growth is 14.9%.

On to `CC(=O)OC1CCC2(C)C(CCC3C4CC=C(C(C)=O)C4(C)OC(=O)CC32)C1` (stereo not given), for which the growth was -72.4% (active).

Regarding `O=C(Nc1ccc2c(ccn2Cc2ccccn2)c1)c1ccnnc1`, the growth is 89.7%.

`COc1ccc(-c2nc(SCC(C)C)nc(Nc3ccc(C)cc3)c2C#N)cc1`: the growth is 71.1%.

Turning to `Cc1ccc(C)c2c1sc1nc(N3CCOCC3)c(C#N)c(=O)n12`, the growth is 86.9%.

`c1ccc(CCSc2ncnc3nc[nH]c23)cc1`: the growth is 49%.

Consider `CCN(CC)c1ccc(/C=C/c2ccc3cc(C)ccc3[n+]2CC)cc1`, for which the growth was -24% (active).

`Cn1cc(-c2cc3ncnc(Nc4ccc(CC(=O)Nc5cc(C(C)(C)C)on5)cc4)c3s2)cn1`: the growth is 31.5%.

For the compound `N#CC(C#N)=C1NC(c2ccccc2)=C(c2ccccc2)C(c2ccccc2Cl)=C1C#N`, the growth was 129%.

`C#CC[C@@H]1C[C@]2(C)[C@H]3CC[C@@H]4[C@H]5C(C(=C)C)CC[C@]5(C(=O)NCCN(CCN)CCN)CC[C@@]4(C)[C@]3(C)CC[C@H]2C(C)(C)[C@H]1OC(C)=O` (stereo not given in full): the growth was -25.4% (active).

Consider `CCOC(=O)c1cc2c(n1Cc1cc(OC)c(OC)c(OC)c1)-c1oncc1CCC2`, for which the growth was 15.7%.

In the case of `COc1cc(C2CC(c3cccc(Nc4ccncc4)c3)=NN2C(C)=O)cc(OC)c1OC` (stereo not given), the growth is 86.6%.

Regarding `CC[C@H](Nc1cc(C)nc(N)n1)c1nc2cccc(NCc3ccc(C(=O)NO)cc3)c2c(=O)n1-c1ccccc1`, the growth is -10.6% (active).

On to `O=C(O)COc1ccc(F)cc1`, for which the growth is 98.8%.

For `COC(=O)c1cc(N=C2NC(=O)/C(=C/C=C/c3ccccc3)S2)ccc1O`, the growth is 17.5%.

With `O=C(N/N=C/c1cc([N+](=O)[O-])ccc1O)c1cccc2ccccc12`, the growth was -8.62% (active).

Consider `O=C1c2cc(S(=O)(=O)O)ccc2C(=O)c2c1cccc2[N+](=O)[O-]`, for which the growth is 114%.

As for `CCOC(=O)c1cc(C)[nH]c(=O)c1C#N`, the growth is 97.3%.

In the case of `CN1CCN(c2ccc(Nc3nc(NCCCNS(=O)(=O)c4cccc5ccccc45)c4sccc4n3)cc2)CC1`, the growth was -70.5% (active).

Consider `O=S1SC(c2ccccc2)=NN1c1cc(F)cc(F)c1` (stereo not given), for which the growth was 44.4%.

As to `COc1ccc(CNCCN2C(=O)c3ccc4c5c(ccc(c35)C2=O)C(=O)N(CCNCc2ccc(OC)cc2)C4=O)cc1`, the growth is -94.3% (active).

As for `CCOC(=O)Nc1ccc(C(=O)/C=C/c2ccccc2)cc1`, the growth is 94%.

`COc1ccc2[nH]c(O)c(N=NC(=O)c3oc4ccccc4c3C)c2c1`: the growth is 19.9%.

Turning to `COC(=O)c1cc2cc(-c3ccc(OC)cc3)cnc2[nH]1`, the growth is 17.4%.

For `c1csc(-c2cc(-c3cc(-c4cccs4)[nH]n3)n[nH]2)c1`, the growth is 77.3%.

For `CCCCCc1ccc(C)cc1OC(=O)CCl`, the growth is 110%.

Take `Cn1cc(Nc2nccc(-c3ccc(N4CCCC4)c(C#N)c3)n2)cn1`: the growth was 61.8%.

Take `Cc1cnc2nc(NN)[nH]n12`: the growth was 91%.

For the compound `O=C(Nc1cc(Cl)ccc1O)c1ccc(Nc2ccnc(C(F)(F)F)c2)cc1`, the growth was 58.7%.

Consider `O=C(Nn1c2c(sc1=Nc1ccccc1)C(=O)c1ccccc1C2=O)c1cc2ccc1CCc1ccc(cc1)CC2`, for which the growth is 105%.

On to `CCOC(=O)/C=C/c1ccc(C(=O)OCC)[nH]1`, for which the growth is 53.5%.

Regarding `CC(=O)c1c(O)cc2c3c1OC(C)(C)C1CCC(C)(CC31)O2` (stereo not given), the growth is 85.9%.

As for `O=C(Nc1ccc(Br)cc1)C1=NCCCCN1`, the growth is 97.6%.

For the compound `CC(C)OC1OC(OC(C)C)C(OC(C)C)OC1OC(C)C` (stereo not given), the growth is 101%.

Regarding `CNC1=C([N+](=O)[O-])C(c2ccc(OC)cc2)C(C#N)=C(c2ccc[nH]2)O1` (stereo not given), the growth was 96.1%.

`NS(=O)(=O)c1ccc(Nc2nc(Nc3ccccc3)nc3nnc(SCC(=O)NC4CCCCC4)n23)cc1`: the growth was 104%.

With `COc1ccc(/C=C2\SC(=Nc3cc(C)[nH]n3)NC2=O)cc1`, the growth was 82.6%.

Take `CN1c2ccccc2Sc2cc(C=C(C#N)C#N)ccc21`: the growth is -24.4% (active).

Take `COc1ccc(-c2cc(-c3cc(-c4ccc(OC)cc4)nc(N)n3)nc(N)n2)cc1`: the growth was 104%.
